# Experiments:
# Assay in all cases: PBM binding z-score (relative to random genomic background probes); higher = stronger binding; sequences stand for … in GC…GCGATTGACAGCGTAGAATGAAGG
# [1] = tested on: RARb homodimer (NR concentration 270 nM)
# Procedure, shortened: (§1)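 Binding z-scores take random background probes as their reference. They come from custom Agilent 4×180K protein-binding microarrays incubated 1 h with ligand-free nuclear receptor dimers, with antibodies against each partner (one per run) detecting binding. Scanned fluorescence was regression-normalized.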
# [2] = tested on: RARg:RXRa (NR concentration 270 nM, RXRa partner concentration 90 nM)
# Procedure, shortened: as §1
# [3] = tested on: RARg homodimer (NR concentration 270 nM)
# Procedure, shortened: as §1
# [4] = tested on: RXRa DBDmut IVT, anti-RXR (DBD mutation: RXRa K156A/R161A, NR concentration 90 nM)
# Procedure, shortened: as §1
# [5] = tested on: RXRa homodimer (NR concentration 180 nM)
# Procedure, shortened: as §1
# [6] = tested on: THRa:RXRa (NR concentration 90 nM, RXRa partner concentration 90 nM)
# Procedure, shortened: as §1
# [7] = tested on: THRa homodimer (NR concentration 90 nM)
# Procedure, shortened: as §1
# [8] = tested on: VDR homodimer (NR concentration 270 nM)
# Procedure, shortened: as §1
Sequence,PBM binding z-score [1],PBM binding z-score [2],PBM binding z-score [3],PBM binding z-score [4],PBM binding z-score [5],PBM binding z-score [6],PBM binding z-score [7],PBM binding z-score [8]
AGAACGAGGGCAATGAGCTGATAGCACGGGTGGC,0.707,1.15,1.22,1.19,0.871,0.598,-0.379,0.597
TCGAGTAGGTTAGGGGCAATCAGAATGGCGTCGA,0.79,0.398,0.315,0.12,0.782,0.826,0.262,0.267
CGTCCAAAGTCAGAGAGGTCAGTGAATGCCGAGT,4.21,2.98,3.26,1.16,2.65,2.72,0.954,2.12
ACTTACGGGTCAACGAGGTTATATCACGCGTATA,3.73,5.37,4.95,2.74,6.14,4.04,1.45,3.3
ATCTCTAGGTAAGACGCAGTTCAGTGAAGAACGC,0.117,0.165,0.097,0.0393,-0.00227,0.223,-0.325,0.544
CCAGTCAGGTGAGAAGGTAACTCAGCCTCGATTA,0.469,0.276,0.321,-0.0426,0.153,1.11,0.512,-0.271
ATATGTAGGTTATCGGGTGATTCAGTTTGCGCAT,1.27,0.897,0.751,0.935,1.26,1.27,1.49,0.83
CCTAGTTGGTCAAGGTTACACACGCTATAGGTAC,2.15,1.49,1.86,1.24,1.48,2.16,1.78,1.42
CAAACTATGTCACCGGAAGGTCAAAGTCCGCATG,4.63,5.37,4.06,1.32,4.15,3.11,1.99,2.33
CCAGACAGGGGAGAAGGTAACTCAGCCTCGATTA,-0.0846,-0.296,-0.226,0.218,-0.357,-0.218,-0.17,-0.316
TCTATGAGTTGATTAGGGCAACCGAAACAGCGGA,0.553,0.54,0.536,1.45,0.681,0.857,-0.131,0.333
GCATATAGGTAATAAAAGGTGAAAGTCCGATTGT,1.63,0.972,0.621,0.496,1.53,2.61,-0.141,0.166
CCGAGTAGGTTATGGGGAATTCAGGCAACGGTGA,0.783,0.446,0.494,0.287,0.487,0.724,0.701,0.246
TTATATAGGTAATACAGGTGAAAGTCGGCATCTA,0.731,0.618,0.933,0.117,1.11,1.06,0.46,0.401
ATACCAAGGTGATCGTGCGGTCGTTGATACTAAC,0.887,0.886,0.233,-0.0167,0.159,1.23,0.424,0.302
CGTCCAAGGCCAATGCTAGGTCAGTGAAAGCATT,2.64,2.16,1.94,0.513,0.218,2,0.569,0.135
AGAATGAGGTTATTAAGATGAGGGAATTGCGGTC,0.734,1.15,0.922,1.9,1.87,2.08,0.746,1.16
CCAGACAGGTGAAAAGTAACTCAGTCTGGTACGC,-0.15,0.316,0.402,0.15,0.307,-0.0735,-0.599,-0.225
CCTACTGGGCCATCAGGTCATTTATATCAACGTT,2.44,1.8,1.64,0.641,0.891,3.14,3.01,1.61
TCTCGGAGGATACGAAAGGTCAGAGCTCGACATC,4.38,4.12,3.73,0.587,4.38,2.98,0.363,0.361
CGAACTAGGTCATCCAGGACAGTGATTACATTGA,1.77,4.03,5.13,2.49,3.37,3.68,2.14,2.32
ATATGTAGGTTAGCTGGGGTCAGTCAGACTAGGC,3.61,3.36,2.88,0.894,3.64,5.02,2.36,2.29
TCATATAGGTAAAGGTGAATGTCGAACGATATGA,1.3,1.37,1.21,0.686,1.9,1.16,-0.293,-0.0294
ACTAGTTGGTCAGCTGAGGTCACGCACAATTCGG,4.79,4.85,4.8,1.32,4.79,5.26,5.78,3.51
ACTAGCAGGCCAAGGGTCACTCGAGATTAGTCCG,3.75,3.93,4.02,0.801,4.28,2.45,0.0934,1.06
AGAATGAGGTTATGATCAGGGAAACAGAATACAT,0.715,1.74,1.11,1.02,2.16,2.44,0.714,0.317
CTAACTAGGTCATCCAGGACAGTGAATACATTGA,2.94,4.11,4.62,2.34,3.07,3.84,2.16,2.32
GATTGTAGATCAAGGTTAAGAAAGACTAAGCTAA,-0.213,0.14,0.339,-0.224,0.781,0.867,-0.616,-0.0253

# — the supplement of paper PMC6555819
